Many of the other results were omitted from the sample, so hits are more common in it than they were.
YB-1 expr inh – YB-1 expression inhibition; AID 434959; U2OS, qRT-PCR YB-1 vs CDIP delta delta Cp, 16 h; hits give high values; zero = DMSO, each unit about twofold; 0.37% of 30,000 active; delta delta Cp (YB-1 minus CDIP) (concentration not given with the values);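 active = delta delta Cp rounded down to an integer at or above 3, about 3 SD of DMSO wells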;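 note: higher means less YB-1 transcript or more CDIP transcript relative to DMSO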
MITF inhib – inhibitors of MITF. inhibition, % (no concentration beside the values). TRPM1 promoter luciferase, luminescence, 24 h. 0.28% of 37,000 active. AID 2240; in the data active = inhibition above about 85%;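 note: human melanocyte line stably carrying TRPM1 promoter luciferase reporter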
Hedgehog inh – Sonic Hedgehog pathway inhibition; Shh-LIGHT2 Gli-luciferase reporter, 30 h; inhibition, % (concentration not given with the values); 2.1% of 22,000 active; AID 2313;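 active = mean inhibition across valid replicates above about 65%, limit read from the data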;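 note: pathway switched on by Shh-conditioned medium diluted 1 in 25 in low serum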
* hit, by the source's call; / = no result shown.

SMILES	YB-1 expr inh	MITF inhib	Hedgehog inh
COC(=O)C1(Cc2ccc(O)c(CC=C(C)C)c2)OC(=O)C(OC)=C1c1ccc(O)c(O)c1 (stereo not given)	0.206	9.6	-9.1
COC(=O)C1(Cc2ccc(O)cc2)OC(=O)C(OC)=C1c1ccc(O)cc1 (stereo not given)	4.35*	0.1	-6.8
COc1ccccc1NC(=O)CSc1nc2ccccc2o1	0.167	-4.7	/
Cc1ccc(N2C(=O)C(N3C(=O)c4ccccc4C3=O)C2c2ccc(N(C)C)cc2)cc1Cl (stereo not given)	-0.532	-1.9	/
Cc1[nH]c2ccccc2c1C(c1c(C)[nH]c2ccccc12)C(C)C	-0.115	57.5	33.0
O=C(NCCC(c1ccccc1)c1ccccc1)c1cc2ccccc2c(=O)o1	-0.479	2.0	-29.5
CCOC(=O)c1ccc(SC)cc1OC	0.303	-27.6	-25.9
Cc1ccc(C(C)C)c(OCc2ccc(N)cc2)c1	0.25	3.1	-22.2
C[C@H](CO)N1C[C@H](C)[C@H](CN(C)Cc2ccc(Oc3ccccc3)cc2)Oc2ccc(NC(=O)c3ccncc3)cc2C1=O	0.197	2.4	-4.2
CC1(C)CC[C@]2(C(=O)O)CC[C@]3(C)C(=CCC4[C@@]5(C)CC[C@H](O[C@@H]6O[C@H](C(=O)O)[C@@H](O[C@@H]7OC[C@@H](O)[C@H](O)[C@H]7O)[C@H](O)[C@H]6O)C(C)(C)C5CC[C@]43C)C2C1 (stereo not given in full)	0.083	12.9	105.0*
CNC(=O)[C@H]1O[C@@H](n2cnc3c(NCc4cccc(I)c4)ncnc32)C(O)[C@H]1O (stereo not given in full)	0.116	0.2	-33.8
C[C@H](CO)N1C[C@H](C)[C@H](CN(C)S(=O)(=O)c2ccc(F)cc2)Oc2c(NC(=O)Nc3cccc4ccccc34)cccc2C1=O	-0.193	41.3	74.7*
Cc1[nH]c2ccccc2c1Sc1ccccc1	-0.0808	49.2	70.6*
Cc1ccc(S(=O)(=O)Nc2cccc3c2O[C@H](CN(C)CC2CCCCC2)[C@@H](C)CN([C@@H](C)CO)C3=O)cc1	-0.0202	-1.2	-6.6
COc1ccc(OC)c(NC(=O)COc2ccc3c(C)cc(=O)oc3c2)c1	/	-22.4	/
C=C1C(=O)O[C@H]2C1[C@H](OC(=O)/C(C)=C/CO)C/C(C)=C\CC[C@@]1(CO)OC21 (stereo not given in full)	0.098	25.9	4.2
On1onc2c3cc(-c4ccccc4)nc3ccc21	0.131	40.7	99.3*
CCCc1nn(C)c2c(=O)[nH]c(-c3cc(S(=O)(=O)N4CCN(C)CC4)ccc3OCC)nc12	-0.0425	3.5	-51.4
CCOc1ccc(S(=O)(=O)NCc2ccccc2)cc1-c1nc2c(C(C)(C)C)nn(C)c2c(=O)[nH]1	-0.451	76.5	78.9*
COC(=O)/C=C1/C(=O)N/C(=N\c2nc(C)cc(C)n2)N1c1cccc(C)c1	-0.126	-15.3	24.4
C[S+](O)c1ccc(CSc2nc(-c3ccc(F)cc3)c(-c3ccncc3)[nH]2)cc1 (stereo not given)	-0.27	-7.5	-54.5
CN(C)CCCC[C@@H]1NC(=O)[C@H]2C[C@@H](C(=O)NCCCCCN)[C@@H](c3cccc(OCCO)c3)N2C1=O	-0.221	/	/
C=CCSc1nnc2c(n1)OC(c1ccc(-c3ccc(F)cc3)o1)N(C(C)=O)c1ccccc1-2 (stereo not given)	0.173	-3.0	9.3
C[C@@H]1CCCCO[C@@H](CN(C)C(=O)CCCN(C)C)[C@@H](C)CN([C@H](C)CO)C(=O)c2cc(NS(=O)(=O)c3ccccc3)ccc2O1	-0.0177	-2.8	-13.1
CCCCn1c(Br)nc2c1c(=O)[nH]c(=O)n2C	0.13	-5.0	6.5
SMILES	YB-1 expr inh	MITF inhib	Hedgehog inh
Cc1ccc(S(C)(=O)=O)cc1	0.107	0.6	-21.9
C[C@@H]1CN([C@@H](C)CO)C(=O)c2cccc(NC(=O)Nc3cccc4ccccc34)c2O[C@H]1CN(C)S(=O)(=O)c1ccc(F)cc1	0.0522	7.2	-41.4
C=C(C)C(=O)OC1CC(CO)CCC/C(CO)=C\C2OC(=O)C(=C)C21 (stereo not given)	0.203	/	70.9*
CO[C@@H]1C=C[C@@]23c4cc5c(cc4CN(CC2O)[C@H]3C1)OCO5 (stereo not given in full)	0.395	49.1	88.4*
C[C@H](CO)N1C[C@H](C)[C@H](CN(C)Cc2ccc(Cl)c(Cl)c2)Oc2c(NS(=O)(=O)c3ccccc3)cccc2C1=O	-0.135	1.0	82.2*
O=c1oc(-c2ccccn2)nc2ccccc12	-1.13	-1.1	3.6
C[C@H](CO)N1C[C@H](C)[C@H](CN(C)S(=O)(=O)c2ccc(Cl)cc2)Oc2c(NC(=O)Nc3ccc(F)cc3)cccc2C1=O	-0.529	65.2	116.6*
CC(/C=C/C1(O)C(C)CC(O)CC1(C)C)OC1OC(CO)C(O)C(O)C1O (stereo not given)	1.9	/	-30.2

Screening data deposited in PubChem BioAssay by Broad Institute.
